Source: PubChem (National Center for Advancing Translational Sciences (NCATS))
Pf Dd2 growth: qHTS Primary assay for Inhibitors of Plasmodium falciparum Dd2 growth in vitro; P. falciparum Dd2 growth, SYBR Green, 72 h; Potency, µM (doses to about 28.9 µM), actives largely listed as inhibitors; 4.3% of 120,000 active; AID 1347417, 2020; active means well fitted inhibition curve with a large enough effect; further: nearly all actives have a fitted effect of over 65% in size
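Infected erythrocytes (Dd2, 0.3% parasitemia, 2.5% hematocrit final) are added to compound in RPMI-1640/Albumax II medium, grown 72 h at 37C in low oxygen, then lysed with saponin/Triton-X containing SYBR Green and read by fluorescence.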
Large screens that a line does not name were inactive. The entries come from a sample that favours hits as a whole.

CCOC(=O)c1sc2ccccc2c1S(=O)(=O)Nc1cc(OC)ccc1OC	none
CCC(C(=O)Nc1cc(-c2nc3cccnc3s2)ccc1C)c1ccccc1 (stereo not drawn)	Pf Dd2 growth 10µM
CCOc1ccc(CC(=O)NC2CCN(c3cc(-c4ccc(F)cc4)[nH]n3)C2)cc1OCC (stereo not drawn)	none
CCCOc1ccc(-c2nn(-c3ccccc3)cc2C2NC(=O)NC(C)=C2C(=O)OC)cc1 (stereo not drawn)	Pf Dd2 growth 10µM
CC1Oc2ccc(NS(=O)(=O)c3ccc(Cl)cc3)cc2CN(Cc2ccccc2F)C1=O (stereo not drawn)	none
Cc1cnc(CC2CCN(S(=O)(=O)c3ccc(C#N)cc3)C2)n1C1CC1 (stereo not drawn)	Pf Dd2 growth 10µM
CNC(=O)[C@@H](c1ccc(Cl)cc1)N1CCC[C@H]1C(=O)N1CCN(C)CC1	none
CCN1c2cc(C(=O)NCc3ccc(F)cc3)ccc2C(=O)N2CCCCCC21 (stereo not drawn)	none
CC1=C[C@@H](CO)[C@H](C(C)C)C[C@H]1CC(=O)N1CCN(CCO)CC1	none
O=C1NCc2ccccc2CC12CCN(Cc1ccccc1Cl)C2 (stereo not drawn)	none
O=C(Cc1ccsc1)N1CCC(n2cc(-c3nc(C4CC4)no3)nn2)C1 (stereo not drawn)	none
CCn1ccc(C(=O)N2CCC([C@H]3[C@@H](OC)C(=O)N3C(C)C)CC2)n1	none
COc1ccc(C(=O)N2CCC(N3C(=O)CCC3C(=O)NC(C)C)CC2)cc1OC (stereo not drawn)	none
CCCCNC(=O)CN1C(=O)CSc2ccc(S(=O)(=O)N3CCC(C)CC3)cc21	none
Cc1ccc(S(=O)(=O)N(CC(O)Cn2c3ccccc3c3ccccc32)c2cccc(C(N)=O)c2)cc1 (stereo not drawn)	Pf Dd2 growth 10µM
COc1cccc(CN2CCNC(=O)C2CC(=O)N2CCNC(=O)C2)c1OC (stereo not drawn)	none
Oc1ccc(Cl)cc1Nc1nc2ccccc2n2cnnc12	none
Cn1ncc2c(C(=O)NCc3ccc(F)cc3)cc(-c3ccc([S+](C)(=O)[O-])cc3)nc21	none
O=C(C1CCCC1)N1CCC(c2nc(C3CCOCC3)no2)C1 (stereo not drawn)	none
O=S(=O)(c1ccccc1)N1CCC(Cc2nncn2-c2ccccc2)C1 (stereo not drawn)	none
CN1C(=O)CC(C(=O)O)C12CCN(C(=O)Nc1cccc(F)c1)CC2 (stereo not drawn)	none
CO[C@H]1C(=O)N(C(C)C)[C@H]1C1CCN(S(=O)(=O)c2c(C)nn(C)c2C)CC1	none
C=CCNC(=O)CCc1c(C)nn(-c2ccccc2C)c1Oc1cccc(F)c1	none
CC(C)(C)OC(=O)N1CCC(c2c(C(=O)NC3CCCCC3)cnn2-c2ccc(F)cc2F)CC1	none
CCc1nc(C)c(C(=O)NCc2cccnc2Oc2ccc(F)c(F)c2)o1	none
Cc1cc(C(=O)N2CC(F)(F)C[C@H]2c2nc(C3CC3)no2)c(C)o1	Pf Dd2 growth 3.16µM
O=C(NCc1ccccc1F)c1ccc2c(c1)CN(Cc1cncs1)CCO2	none
COCCNC(=O)c1ccc(OC2CCN(Cc3ncc[nH]3)CC2)c(Cl)c1	none
CCCN(CCC)CC(O)Cn1cc(/C=C/C(=O)c2ccc(Br)cc2)c2ccccc21 (stereo not drawn)	Pf Dd2 growth 3.16µM
CCC1(O)CCC12CCN(C(=O)c1cccs1)CC2 (stereo not drawn)	none
Cc1cccc(N2C(=O)CSC23C(=O)N(CC(=O)Nc2cccc(Cl)c2)c2ccccc23)c1 (stereo not drawn)	Pf Dd2 growth 14.1µM
CC(C)Cc1cnc(C2CCCN(C(=O)OC(C)(C)C)C2)[nH]1 (stereo not drawn)	Pf Dd2 growth 7.1µM
Cc1ccccc1Cn1c2ccccc2c2cnn(CC(=O)NCc3cccc(Cl)c3)c(=O)c21	none
Cc1ccccc1CNC[C@H]1O[C@@H]2C[C@@H](CC(=O)NCc3cnn(C)c3)O[C@@H]2[C@@H]1O	none
CC1(C(=O)NCc2ccncc2)CCCc2cnc(NCc3ccccc3)nc21 (stereo not drawn)	none
N#Cc1cccc(CN2Cc3[nH]cnc3C[C@H]2c2nc(-c3cccc([N+](=O)[O-])c3)no2)c1	Pf Dd2 growth 13µM
COc1ccc2nc([C@H]3CCN(Cc4ccc(C(=O)O)cc4)C3)[nH]c2c1	none
O=C(NC1CC1)c1ccc2nnc(-c3cccnc3)n2c1	none
Cc1sc2ccn(C)c(=O)c2c1C(=O)N1CCN(c2ccc(Cl)cc2)CC1	none
COc1cc(=O)n2c(c1C(=O)N1CCN(c3ccccc3C)CC1)CCCC2	none
CN1CC(=O)N(C2CCCNC2)Cc2c(NCCOc3ccccc3)ncnc21 (stereo not drawn)	none
Clc1cc(NC2CCOCC2)n2nccc2n1	none
Cc1cccc(-c2noc([C@@H]3Cc4nc[nH]c4CN3C(=O)C3CCCCC3)n2)c1	none
O=C(NCc1nnc2n1C(C(=O)N1CCOCC1)CC2)c1ccc(Cl)cc1Cl (stereo not drawn)	none
CN(CC1CCOC1)S(=O)(=O)c1ccc2c(c1)CCC2 (stereo not drawn)	none
Cc1c(Cl)c(C(=O)N2CCn3nc(Cc4ccccc4)cc3C2)nn1C	none
Cc1oc(-c2cccc(Cl)c2)nc1CN1CCN(S(N)(=O)=O)CC1	none
COc1ccc(C(=O)c2cn(CC(=O)Nc3cc(OC)cc(OC)c3)c3ccc(OC)cc3c2=O)cc1	none
COc1ccc(OC)c(NC(=O)c2sc3nc4c(cc3c2N)CCCCCC4)c1	none
Cc1ccc(C(=O)N2CCC3(CC2)N=C(c2cccc(Br)c2)NO3)cc1	none
CCc1ccc(C(=O)N2CC(c3nnc(-c4ccc(C)cc4)o3)C3(CCOCC3)C2)cc1 (stereo not drawn)	none
Cc1cn2nnc(C(=O)NC3CCCCCC3)c2c(=O)[nH]1	none
O=C1NCc2ccccc2CC12CCCCN2Cc1ccnc2ccccc12 (stereo not drawn)	Pf Dd2 growth 8.9µM
COC(=O)c1ccc2nc(CO[C@H]3CN(Cc4ccc5c(c4)OCO5)C[C@H]3F)[nH]c2c1	Pf Dd2 growth 8.91µM
O=C(NCc1cc2n(n1)CCNC2)c1ccc2c(c1)ncn2CCO	none
CCCc1cc(CN(C)C(=O)C2CC(=O)N(c3ccc(C(C)C)cc3)C2)[nH]n1 (stereo not drawn)	none
Cc1ncc(CN2CCC(C3(c4cccnc4)NC(=O)NC3=O)CC2)[nH]1 (stereo not drawn)	none
CCCCCCOc1ccc(C2C(=O)N(C3CCCCC3)CC(=O)N2CCCC)cc1 (stereo not drawn)	Pf Dd2 growth 8.9µM
O=C(c1cc2ccccc2o1)N1CCCC2(CNS(=O)(=O)c3cccnc3O2)C1 (stereo not drawn)	none
COc1cc2c(cc1OC)C(COc1ccccc1OC)N(C(=O)COc1ccc(Cl)cc1)CC2 (stereo not drawn)	Pf Dd2 growth 8.91µM
Cc1cnc(-c2cccnc2)n1CC1CCNCC1	none
COc1cccc(CC(=O)N2CCC3(CC2)CC(OCC2CC2)CCO3)c1 (stereo not drawn)	none
CC1CCCN(c2ncnc3c2CN(c2ccc(Cl)cc2)C(=O)CN3C)C1 (stereo not drawn)	Pf Dd2 growth 10µM
O=C1NCc2ccccc2CC12CCCN2Cc1ccnc2ccccc12 (stereo not drawn)	none
O=C(CN1CCSc2ccccc21)N1CCN(c2ccc(F)cc2)CC1	none
COc1ccc(C(=O)N2CCC3(CC2)CC(O)CCO3)cc1 (stereo not drawn)	none
Cc1oc(-c2cccc(Cl)c2)nc1CN1CCC(C(=O)NCCCN2CCN(c3ccccc3F)CC2)CC1	none
NC(=O)CCNC(=O)C1=C[C@@H](NC(=O)Nc2cccc(F)c2)[C@@H](O)[C@H](O)C1	none
CCCN[C@H]1C[C@@H](Cc2cc(COc3ccccc3)on2)C1(C)C	none
